Most compounds without a hit are left out; they make up all but 11% or so of the library.
HP1b binding inh: HTS for Inhibitors of HP1-beta Chromodomain Interactions with Methylated Histone Tails; Chromobox protein homolog 1 (Homo sapiens), P83916; AlphaScreen HP1-beta / biotin-H3K9me3 peptide binding; Potency, µM (titrated, usually from 114 µM), hits mostly inhibitors; hit rate 0.56% among 390,000; AID 540317, 2011; note: nearly all actives have a fitted effect of over 70% in size
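AlphaScreen: HP1-beta (50 nM) preformed 30 min with biotin-H3(1-18)K9me3 peptide (50 nM) in PBS pH 7.4, 0.01% Tween-20. Compound added for 30 min at RT, then streptavidin donor/nickel chelate acceptor beads (10 ug/mL) for 30 min.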
BAZ2B block: qHTS Assay for Inhibitors of BAZ2B; AlphaScreen BAZ2B-H3K14Ac peptide displacement; Potency, µM (highest dose often 114 µM), usual class: inhibitors; hit rate 4.4% among 360,000; note: nearly all actives have a fitted effect of over 60% in size
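BAZ2B 50 nM plus b-H3(5-23)K14Ac 50 nM, PBS pH 7.4/0.01% Tween-20, 30 min RT; compound added (max 110 uM), 30 min RT; streptavidin donor/Ni-chelate acceptor beads 10 ug/mL final, 20 min dark; AlphaScreen read.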
G9a inh: qHTS Assay for Inhibitors of Histone Lysine Methyltransferase G9a; Histone-lysine N-methyltransferase EHMT2 (Homo sapiens), Q96KQ7; G9a H3K9 monomethylation, AlphaScreen, 2 h; Potency, µM (series often up to 102 µM), actives largely listed as inhibitors; hit rate 8.8% among 350,000; note: nearly all actives have a fitted effect of over 75% in size
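G9a (20 nM) was preincubated 15 min with compound, then reacted 2 h at room temperature with 500 nM biotin-H3K9 peptide and 20 µM SAM. Monomethyl-H3K9 detected by AlphaScreen using anti-H3K9me1 antibody.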
JMJD2A Tudor inh: qHTS Assay for Inhibitors of JMJD2A-Tudor Domain. Lysine-specific demethylase 4A (Homo sapiens), O75164. AlphaScreen JMJD2A-Tudor / H3K4me3 peptide binding. Potency, µM (top dose mostly 114 µM), actives largely listed as inhibitors. hit rate 4.4% among 390,000. AID 504339, 2011; note: nearly all actives have a fitted effect of over 50% in size
PI5P4Ka inh: qHTS for Inhibitors of phosphatidylinositol 5-phosphate 4-kinase (PI5P4K) | Phosphatidylinositol 5-phosphate 4-kinase type-2 alpha (Homo sapiens), P48426 | PI5P4Kalpha enzyme, ADP-Glo luminescence, 60 min; active compounds read low | max response, % | hit rate 1.2% among 330,000; active = max response of -50% or lower; inconclusive = between -30% and -50%; inactive = -30% or higher; note: value at the top dose of about 77 µM
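Luminescence from ADP-Glo served as readout of PI5P4Kalpha activity in a qHTS format. Reaction: enzyme, substrate, compound, ATP at 5 microM final, 60 min at RT.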
L3MBTL1 block: qHTS Assay for the Inhibitors of L3MBTL1. Potency, µM (top dose mostly 57.1 µM), hits mostly inhibitors. hit rate 0.66% among 230,000. Lethal(3)malignant brain tumor-like protein 1 (Homo sapiens), Q9Y468. AlphaScreen L3MBTL1–H3K9me1 peptide binding; note: nearly all actives have a fitted effect of over 60% in size
Target sequence (Q9Y468 whole entry, looked up): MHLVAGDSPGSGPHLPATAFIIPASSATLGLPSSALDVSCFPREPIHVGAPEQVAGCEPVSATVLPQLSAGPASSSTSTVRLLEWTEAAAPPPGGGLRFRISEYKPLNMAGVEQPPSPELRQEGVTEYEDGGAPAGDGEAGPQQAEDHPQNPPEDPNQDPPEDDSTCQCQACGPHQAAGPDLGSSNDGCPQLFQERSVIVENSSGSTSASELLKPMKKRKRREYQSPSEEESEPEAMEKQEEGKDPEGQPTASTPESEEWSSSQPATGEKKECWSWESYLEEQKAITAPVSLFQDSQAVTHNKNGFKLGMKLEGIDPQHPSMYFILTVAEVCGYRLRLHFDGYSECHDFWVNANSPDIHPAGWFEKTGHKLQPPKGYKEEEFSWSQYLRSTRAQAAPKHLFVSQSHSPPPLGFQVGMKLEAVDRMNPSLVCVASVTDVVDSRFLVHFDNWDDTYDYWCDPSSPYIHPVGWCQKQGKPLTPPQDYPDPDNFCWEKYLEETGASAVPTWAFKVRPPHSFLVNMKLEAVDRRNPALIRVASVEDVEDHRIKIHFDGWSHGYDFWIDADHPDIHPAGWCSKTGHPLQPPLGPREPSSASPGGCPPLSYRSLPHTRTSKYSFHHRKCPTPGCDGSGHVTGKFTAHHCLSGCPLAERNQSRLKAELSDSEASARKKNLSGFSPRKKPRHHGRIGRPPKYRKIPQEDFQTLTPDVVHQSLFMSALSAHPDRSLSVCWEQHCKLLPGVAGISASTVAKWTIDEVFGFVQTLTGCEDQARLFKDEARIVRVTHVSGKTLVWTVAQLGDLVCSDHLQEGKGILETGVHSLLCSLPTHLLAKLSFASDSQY
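L3MBTL1 50 nM + b-AHA-H3(1-15)K9me1 75 nM, 30 min RT; compound added, 30 min RT; streptavidin donor/Ni-chelate acceptor beads 10 ug/mL each final, 30 min RT dark; AlphaScreen read.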
Large screens that a line does not name were inactive. Unless noted, calls come from the whole dose curve; as a rule, active = well fitted inhibition curve with a large enough effect; inconclusive = small, poorly fitted or top-dose-only effect; inactive = no such curve, though single readings can be large or run the other way.

CCCOc1ccc(NC(=O)CC2C(=O)N(c3ccccc3)C(=O)N2CCC(C)C)cc1 (centres undefined)	none (no result: PI5P4Ka inh, L3MBTL1 block)
Cc1nc(-c2ccc(S(=O)(=O)Nc3ccc(C)c(C)c3)s2)cs1	none (no result: HP1b binding inh, BAZ2B block, G9a inh, PI5P4Ka inh, L3MBTL1 block)
O=C(CN1CCN(c2ccc(O)cc2)CC1)NC(c1ccccc1)c1ccccc1	HP1b binding inh inconclusive, BAZ2B block inconclusive, G9a inh 7.9µM, JMJD2A Tudor inh 50µM, PI5P4Ka inh inconclusive
COc1ccc(N2CCN(C(=O)c3ccc(F)cc3)CC2)c([N+](=O)[O-])c1	BAZ2B block inconclusive
COc1ccc(-c2nnc(SCC(=O)Nc3cccc(F)c3)s2)cc1	none (no result: PI5P4Ka inh, L3MBTL1 block)
CCOC(=O)c1[nH]c2ccc(Br)cc2c1NC(=O)CCN1CCC(C)CC1	none (no result: L3MBTL1 block)
CC1C(=O)C(C)(C)C(=O)OC1c1ccccc1 (centres undefined)	none
C#CCOCCOCCOCCNc1nc(N2CCN(C(=O)[C@H](CCC(=O)O)n3cc(C(N)CO)nn3)CC2)nc(N2CCN(C(=O)[C@H](Cc3cc4ccccc4[nH]3)n3cc(C(N)[C@H](C)CC)nn3)CC2)n1 (some centres undefined)	BAZ2B block 50µM, JMJD2A Tudor inh 45µM, L3MBTL1 block inconclusive
O=C(c1ccccc1F)N1CCN(c2ccccc2F)CC1	HP1b binding inh inconclusive
Cn1c(NCc2cccc(Cl)c2)nc2ccccc21	none (no result: PI5P4Ka inh, L3MBTL1 block)
COc1ccc(C2c3sc(=O)[nH]c3SC3C4CCC(C4)C23)cc1OC (centres undefined)	HP1b binding inh inconclusive, BAZ2B block inconclusive, G9a inh 8.9µM, JMJD2A Tudor inh inconclusive
COCCn1c(=O)c(-c2ccccc2)nc2cnc(N(C)C)nc21	none (no result: HP1b binding inh, BAZ2B block, JMJD2A Tudor inh, PI5P4Ka inh, L3MBTL1 block)
COc1ccc(NCc2cccn2-c2nnc(N3CCC(C)CC3)s2)c(OC)c1	HP1b binding inh inconclusive, BAZ2B block inconclusive, G9a inh 5.6µM, JMJD2A Tudor inh 28µM (no result: PI5P4Ka inh, L3MBTL1 block)
COc1cccc(CNC(=O)C(=O)NCC(c2cccs2)S(=O)(=O)c2cccs2)c1 (centres undefined)	none (no result: PI5P4Ka inh, L3MBTL1 block)
CCN(CC)c1ccc(C=Nc2ccccc2)c(O)c1	HP1b binding inh inconclusive, G9a inh inconclusive
O=C(Nc1nc(=S)ss1)c1c(F)cccc1F	G9a inh 18µM
COc1cc2c(cc1CN1CCN(C(=O)c3cc(OC)c(OC)c(OC)c3)CC1)OCO2	BAZ2B block 56µM, G9a inh 11µM, JMJD2A Tudor inh 25µM
Cc1ccc(S(=O)(=O)N2CCCN(c3nc(-c4cccs4)nc4ccccc34)CC2)cc1	none (no result: BAZ2B block, G9a inh, PI5P4Ka inh, L3MBTL1 block)
O=C(CC1C(=O)NCCN1Cc1cccc(Oc2ccccc2)c1)NCC1CCOCC1 (centres undefined)	G9a inh 44.7µM
CC(C)CC(=O)Nc1nnc(CCc2ccccc2)s1	none
O=C(CSc1nc2c(oc3ccccc32)c(=O)n1-c1ccccc1)Nc1ccc(F)c(Cl)c1	none (no result: PI5P4Ka inh, L3MBTL1 block)
CC1CCCC(C)N1/N=C/c1ccc([N+](=O)[O-])cc1 (centres undefined)	HP1b binding inh inconclusive, BAZ2B block 39.8µM, JMJD2A Tudor inh 35.5µM (no result: L3MBTL1 block)
Fc1ccc(-n2c(Cn3nnc4ccccc43)n[nH]c2=S)cc1	BAZ2B block inconclusive, JMJD2A Tudor inh 18µM (no result: G9a inh)
O=C(c1cnccn1)N1CCC[C@@]2(CCN(Cc3ccccc3)C2)C1	none (no result: HP1b binding inh, BAZ2B block, JMJD2A Tudor inh, PI5P4Ka inh, L3MBTL1 block)
CC1(NC(=O)c2cc(-c3cccs3)nn2-c2ccccc2)CCS(=O)(=O)C1 (centres undefined)	none
O=S(=O)(Nc1ccc(Cl)cc1)c1ccc(N2CCOCC2)c(NC(=S)NC2CC2)c1	BAZ2B block inconclusive, G9a inh 7.9µM, PI5P4Ka inh inconclusive
O=C(NN=C1CCN(Cc2ccccc2)CC1)c1ccccc1	JMJD2A Tudor inh 7.9µM
COc1ccc(-c2nnc(SC)nc2-c2ccc(OC)c([N+](=O)[O-])c2)cc1[N+](=O)[O-]	HP1b binding inh inconclusive, JMJD2A Tudor inh 2.5µM (no result: BAZ2B block, G9a inh, L3MBTL1 block)
O=C(c1ccco1)N1CCC2(CC1)CN(c1ccccn1)C2	none (no result: HP1b binding inh, BAZ2B block, JMJD2A Tudor inh, PI5P4Ka inh, L3MBTL1 block)
COc1ccc(-c2nc3cnc(OC)nc3n(C[C@H]3CCCO3)c2=O)cc1	none (no result: HP1b binding inh, BAZ2B block, JMJD2A Tudor inh, PI5P4Ka inh, L3MBTL1 block)
COc1ccc(C(c2nnnn2Cc2ccccc2)N2CCN(C(=O)c3ccco3)CC2)cc1 (centres undefined)	G9a inh 56µM
COc1ccc(-c2noc(N(c3cccc(Cl)c3)c3nc(-c4ccc(OC)c(OC)c4)no3)n2)cc1OC	none (no result: PI5P4Ka inh, L3MBTL1 block)
COc1ccc(CCC(=O)N2CCCC(Nc3ccc(OC)cc3)C2)cc1 (centres undefined)	BAZ2B block inconclusive, G9a inh 40µM (no result: L3MBTL1 block)
O=C(CNS(=O)(=O)c1ccc(C(=O)N2CCCCC2)cc1)N1CCCCC1	JMJD2A Tudor inh 56µM (no result: L3MBTL1 block)
CN(CCC1CCCCO1)C(=O)CCc1nnc(CCc2ccccc2)o1 (centres undefined)	none (no result: G9a inh, L3MBTL1 block)
Cc1cccc(NC(=O)CN2C(=O)COc3ccc(S(=O)(=O)N4CCC(C)CC4)cc32)c1C	none (no result: PI5P4Ka inh, L3MBTL1 block)
